# High-throughput results deposited in PubChem by Buhrlage Lab, Dana-Farber Cancer Institute and Novartis Institutes for BioMedical Research (Cambridge, Mass).
# Rows were chosen to be rich in hits. Some 13% of all compounds tested hit in one or more screens of this group.
# USP7 inh: human USP7 deubiquitinase inhibition. AID 1645854. purified USP7, Ub-rhodamine cleavage fluorescence. 47,000 tested, 0.3% active. Q93009. inhibition, % at 20 µM
# USP10 block: inhibitors of human USP10 deubiquitinase | Q14694 | purified USP10, Ub-rhodamine fluorescence, 60 min | inhibition, % at 20 µM | 47,000 tested, 1.1% active
# USP8 block: human USP8 deubiquitinase inhibition; P40818; purified USP8, Ub-rhodamine cleavage fluorescence, 30 min; inhibition, % at 20 µM; 47,000 tested, 4.2% active; AID 1645853
# USP28 inh: blocks human USP28 ubiquitin-rhodamine cleavage; inhibition, % at 25 µM; purified USP28, Ub-rhodamine cleavage fluorescence, 30 min; 47,000 tested, 3% active; Q96RU2; AID 1645857
# Target sequence (Q96RU2 whole entry, looked up): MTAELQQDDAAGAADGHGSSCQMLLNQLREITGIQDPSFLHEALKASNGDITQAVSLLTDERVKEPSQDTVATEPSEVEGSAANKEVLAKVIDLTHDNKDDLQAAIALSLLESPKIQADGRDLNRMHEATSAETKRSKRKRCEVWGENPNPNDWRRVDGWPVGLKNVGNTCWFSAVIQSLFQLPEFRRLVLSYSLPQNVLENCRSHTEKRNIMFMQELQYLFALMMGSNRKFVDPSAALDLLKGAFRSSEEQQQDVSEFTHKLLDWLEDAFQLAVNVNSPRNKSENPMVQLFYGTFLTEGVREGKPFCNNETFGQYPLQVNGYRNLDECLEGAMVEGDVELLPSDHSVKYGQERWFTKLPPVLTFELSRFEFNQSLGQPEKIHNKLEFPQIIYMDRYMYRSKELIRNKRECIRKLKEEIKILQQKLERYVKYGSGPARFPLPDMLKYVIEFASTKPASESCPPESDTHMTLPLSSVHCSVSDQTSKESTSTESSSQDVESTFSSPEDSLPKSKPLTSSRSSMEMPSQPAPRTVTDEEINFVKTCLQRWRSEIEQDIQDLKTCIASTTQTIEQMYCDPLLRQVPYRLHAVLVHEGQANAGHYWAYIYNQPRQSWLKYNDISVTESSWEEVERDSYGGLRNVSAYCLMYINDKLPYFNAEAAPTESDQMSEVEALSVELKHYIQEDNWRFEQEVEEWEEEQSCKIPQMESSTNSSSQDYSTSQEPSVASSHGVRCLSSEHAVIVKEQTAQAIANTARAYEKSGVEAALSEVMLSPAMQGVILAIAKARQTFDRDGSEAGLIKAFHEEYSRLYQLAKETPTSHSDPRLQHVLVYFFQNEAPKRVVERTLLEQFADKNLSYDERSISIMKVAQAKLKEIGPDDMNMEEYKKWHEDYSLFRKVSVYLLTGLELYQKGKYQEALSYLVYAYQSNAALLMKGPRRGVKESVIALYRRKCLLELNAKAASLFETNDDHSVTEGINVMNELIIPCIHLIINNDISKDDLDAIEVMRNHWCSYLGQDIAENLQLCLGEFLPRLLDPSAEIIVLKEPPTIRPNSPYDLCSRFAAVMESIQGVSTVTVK
# USP30 inh: human USP30 deubiquitinase inhibition; AID 1645860; purified USP30, Ub-rhodamine cleavage fluorescence; inhibition, % at 25 µM; 47,000 tested, 5.3% active
# USP17 inh: blocks human USP17 ubiquitin-rhodamine cleavage; AID 1645855; 47,000 tested, 6.5% active; A8MUK1; inhibition, % at 50 µM; purified USP17, Ub-rhodamine cleavage fluorescence, 3 h
# Starred values were filed as active, the others as inactive; i = inactive; / = no result shown. No stated cut-off is given here; in the data, active means inhibition above about 30%; inactive means the rest.
SMILES,USP7 inh,USP10 block,USP8 block,USP28 inh,USP30 inh,USP17 inh
FC(F)(F)c1cc(C(F)(F)F)c2sc(Nc3ccccc3)nc2n1,10,4,92*,20,12,5
O=C(NCc1ccncc1)c1ccc(-n2cccn2)c(C#Cc2cccnc2)c1,0,-1,-110,-9,-7,43*
Cc1nn(-c2ccc3nncn3n2)c2c1C(c1ccc(C(C)C)cc1)CC(=O)N2 (centres undefined),-19,0,17,16,45*,19
CCc1nc2ccc(C(=O)Nc3nc(-c4ccc5c(c4)CCN5C(=O)C4CCCCC4)c(C)s3)cc2nc1CC,-16,1,26,3,-15,8
COc1cc2nc(CN3CCN(c4ccccc4F)CC3)[nH]c(=O)c2cc1OC,1,-5,-2,1,-4,-7
CC(=O)Nc1ccc(-n2cnc(C(=O)N3CCCCCC3)c2)nc1,-5,-2,-3,-2,-1,-6
CCN1CCN(c2ccc(NC(=O)COc3ccccc3C)cc2)CC1,-3,-10,-11,-16,-60,-12
O=C(Cn1cncc(-c2nc(-c3ccccc3)cs2)c1=O)Nc1ccc(F)cc1F,2,2,41*,-10,-40,15
COc1ccc(-c2ccc3nnc(SCC(=O)NCC4CCCO4)n3n2)cc1 (centres undefined),8,5,7,4,22,/
Cc1ccc(-c2c[nH]cc2C(=O)c2ccc(Br)cc2)cc1,5,1,6,-3,5,1
Cn1c(C(=O)NCc2ccc(F)cc2)cc2sc(Cl)cc21,-22,10,14,28,34*,13
COc1cccc(NC(=O)Nc2ccccc2SCc2cc(=O)n3oc(C)cc3n2)c1,-3,2,-3,5,-3,0
O=C(Nc1cccnc1)C1c2ccccc2C(=O)N(C2CCCC2)C12CCCCC2 (centres undefined),7,9,36*,5,18,21
CS(=O)(=O)N1CCc2cc(C(=O)N(Cc3ccccc3)Cc3ccccc3)ccc21,-2,11,-11,9,29,11
C=C[C@]1(C)C=C2C(=O)[C@]3(O)OC(=O)[C@@]4(CCCC(C)(C)[C@H]34)[C@@]2(O)CC1,-13,19,20,24,25,69*
Cc1ccc(CNC(=O)c2ccc3nn(CC(=O)Nc4ccccc4F)c(=O)n3c2)cc1,10,23,67*,-15,-56,6
COc1ccccc1OCCSc1nnc(-c2ccc3c(c2)OCCCO3)n1C,78*,1,11,11,18,9
O=C(NC1CC1)c1ccc2c(=O)n3c(nc2c1)CCCC3,3,0,2,/,/,0
COc1ccccc1CNC(=O)c1cccc(Nc2nc3ccccc3n3cnnc23)c1,-1,-7,-5,0,-15,2
O=C(NCc1ccccc1Cl)C1CCN(c2nc3nc[nH]c(=O)c3s2)CC1,2,1,12,-1,-11,-20
O=C(Nc1cnc(N2CCCC2)nc1)c1ccccc1,1,-1,0,7,-1,2
COc1ccccc1C1CC(c2ccccc2)N(C(=O)CC(C)C)c2ncnn21 (centres undefined),2,2,4,14,31*,27
O=C1CC2(CCCCC2)CC(=O)N1c1cc(S(=O)(=O)N2CCCCC2)ccc1Cl,-7,7,5,7,3,13
Cc1ccc(C(=O)Nc2nccnc2C(=O)NCc2ccccc2C)cc1,5,3,-8,-7,-4,-3
Cc1cc(C)c(O)c(-c2cc(C(=O)Nc3ccccc3Cl)[nH]n2)c1,19,25,97*,19,46*,68*
SMILES,USP7 inh,USP10 block,USP8 block,USP28 inh,USP30 inh,USP17 inh
Cc1cccc(NC(=O)c2nnn(-c3ccccc3Cl)c2C)c1C,-5,2,11,39*,18,10
CCN(CC)c1ccc2ccc(C(=O)N3CCN(c4ccncc4)CC3)cn12,5,-5,-184,19,36*,-10
O=S1(=O)CCC(S(=O)(=O)Nc2cccc(C(F)(F)F)c2)C1 (centres undefined),0,0,0,-8,-96,-38
Cc1nn(CC(=O)N2c3ccccc3CC2C)c(C)c1S(=O)(=O)N(C)C (centres undefined),1,0,7,5,23,8
CCN(CC)C(=O)C1CCN(S(=O)(=O)c2ccc3c(c2)CCCC3)CC1,-5,0,-2,-7,0,-5
C[C@@H]1C(=O)O[C@H]2CC34[C@H]5C[C@@H](C(C)(C)C)C36[C@@H](OC(=O)[C@@H]6O)OC4(C(=O)O5)[C@]21O (some centres undefined),3,7,0,9,41*,20
CC1CN(C(=O)c2cccn(Cc3c(Cl)cccc3Cl)c2=O)CC(C)O1 (centres undefined),4,0,-11,7,17,0
CCC(C)NC(=O)Cn1c(=O)[nH]c2c(-c3ccccc3)c[nH]c2c1=O (centres undefined),0,0,-3,/,/,38*
Cc1ccc(C(=O)Nc2cnc(N3CCOCC3)nc2)cc1C,-7,-6,-5,40*,5,-4
CC(C)(Oc1ccc(Cl)cc1)C(=O)Nc1ccccc1N1CCCCC1,12,1,8,8,10,8
Cc1cccc(C(=O)Nc2nnc3n2CCCS3)c1,2,2,-23,27,13,-2
COc1ccc(C(=O)Nc2nc(-c3ccc4c(c3)NC(=O)CO4)c(C)s2)cc1OC,0,-4,5,-4,6,58*
Cc1cccc(NC(=O)Cn2cc(S(=O)(=O)c3ccccc3)c(=O)c3ccc(C)nc32)c1,-8,-4,-11,-161,i,-85
CC1(C)OC(=O)[C@@]2(C)N[C@]1(C)C[C@@H]2C(=O)Nc1cccc(C(N)=O)c1,-4,-5,-31,-10,-24,/
CC(C)c1nc2sc3c(SCC(=O)N(c4ccccc4)c4ccccc4)ncnc3c2c2c1COC(C)(C)C2,6,-2,0,7,32*,14
CC(C)Cc1noc(CN2CCC3(CC2)CC3c2nc(-c3cccnc3)no2)n1 (centres undefined),-8,-5,-116,-40,-136,-51
CCc1ccc(-n2c(=O)[nH]c3c(c2=O)C(C)(C)Cc2ccccc2-3)cc1,7,1,18,3,-1,37*
Cn1c(=O)cc(SCC(=O)N2CCN(c3ccc([N+](=O)[O-])cc3)CC2)c2ccccc21,-25,-8,2,-176,i,-102
COc1ccc(-c2cc3nc(NCCc4ccc(S(N)(=O)=O)cc4)ccn3n2)cc1,-5,-5,-63,17,10,41*
CCn1c(=O)c2nscc2n(CC(=O)Nc2ccc(C)cc2C)c1=O,-6,-7,6,8,-33,3
CC(=O)Nc1ccc(C(=O)Nc2cnc(N3CCCCCC3)nc2)cc1,-10,-11,-20,-129,-52,-111
Cc1ccc(NC(=O)Cn2cncc(-c3nc(-c4ccccc4)cs3)c2=O)cc1F,14,33*,41*,-3,-14,9
